High-throughput results: PubChem BioAssay, National Center for Advancing Translational Sciences (NCATS)
PLK1 PBD block: qHTS for Inhibitors of PLK1-PDB (polo-like kinase 1 - polo-box domain): Primary Screen; Serine/threonine-protein kinase PLK1 (Homo sapiens), P53350; Plk1 PBD binding of FITC phosphopeptide, fluorescence polarization; Potency, µM, most hits filed as inhibitors; 360,000 compounds, 2.8% hits; also: series mostly up to about 57 µM; nearly all actives have a fitted effect of over 65% in size
USP1-UAF1 inh: Inhibitors of USP1/UAF1: Primary Screen | Ubiquitin carboxyl-terminal hydrolase 1 (Homo sapiens), O94782 | recombinant USP1/UAF1, Ub-Rhodamine cleavage fluorescence | Potency, µM (highest dose often 57.1 µM), hits mostly inhibitors | 390,000 compounds, 0.23% hits | AID 743255, 2014; also: nearly all actives have a fitted effect of over 60% in size
Target sequence (O94782 whole entry, looked up): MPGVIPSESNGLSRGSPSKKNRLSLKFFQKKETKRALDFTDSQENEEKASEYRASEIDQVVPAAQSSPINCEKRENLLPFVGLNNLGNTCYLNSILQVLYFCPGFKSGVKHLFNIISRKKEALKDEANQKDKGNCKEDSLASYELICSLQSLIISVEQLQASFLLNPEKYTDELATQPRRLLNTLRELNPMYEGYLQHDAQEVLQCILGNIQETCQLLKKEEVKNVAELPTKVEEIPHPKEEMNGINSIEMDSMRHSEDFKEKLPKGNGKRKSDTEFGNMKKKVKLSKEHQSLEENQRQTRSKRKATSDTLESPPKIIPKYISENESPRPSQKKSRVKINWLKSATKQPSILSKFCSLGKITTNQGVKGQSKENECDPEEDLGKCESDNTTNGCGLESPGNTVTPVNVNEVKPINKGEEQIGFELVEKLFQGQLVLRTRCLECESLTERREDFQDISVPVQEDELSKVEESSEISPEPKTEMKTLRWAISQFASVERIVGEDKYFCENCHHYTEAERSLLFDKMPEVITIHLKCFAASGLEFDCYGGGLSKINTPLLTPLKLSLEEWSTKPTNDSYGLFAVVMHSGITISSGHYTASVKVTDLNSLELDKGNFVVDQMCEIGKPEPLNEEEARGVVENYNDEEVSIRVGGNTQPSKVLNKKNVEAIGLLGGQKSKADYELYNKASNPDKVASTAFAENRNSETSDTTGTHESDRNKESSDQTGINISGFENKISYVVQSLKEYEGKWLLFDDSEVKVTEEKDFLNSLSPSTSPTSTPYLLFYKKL
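USP1/UAF1 complex (1 nM) preincubated 15 min at room temperature with compound, then Ub-Rho substrate (150 nM final) added. Kinetic fluorescence at 480/540 nm over 6 reads at 60 s intervals; 50 mM HEPES pH 7.8, 0.5 mM EDTA, 0.1 mg/ml BSA, 1 mM TCEP, 0.01% Tween-20.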
USP2a inh: qHTS Assay for Inhibitors of Ubiquitin-specific Protease USP2a Using CHOP2 as the Reporter | Potency, µM (highest dose often 38.3 µM), most hits filed as inhibitors | AID 463254, 2010 | USP2 core, Ub-CHOP2 coupled fluorogenic reporter, 485/531 | Ubiquitin carboxyl-terminal hydrolase 2 (Homo sapiens), O75604 | 330,000 compounds, 0.01% hits
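Cell-free coupled assay: 10nM USP2 core preincubated 30min RT with compound in Tris-HCl pH 8.0/CaCl2/CHAPS buffer, then 25nM Ub-CHOP2 and 25nM reporter substrate; fluorescence (Ex 485/Em 531) read after 60min RT, normalized to NEM inhibition, concentration-response curves fitted.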
Coupling enz: qHTS Assay for Inhibitors of Fructose-1,6-bisphosphate Aldolase from Giardia Lamblia: Coupling assay counterscreen. coupling enzyme system counterscreen, AmpLite Red fluorescence. activity change, negative = inhibition, % at 58.2 µM, hits read low. 290,000 compounds, 0.67% hits; in the data active = activity change below about -30%
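Activity here indicates interference with the coupling reaction, not aldolase inhibition. Compounds at 57.5 uM final met coupling enzymes for 10 min at RT; substrate and AmpLite Red detection followed, with a 525/598 nm fluorescence read after 20 min.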
GALK inh: qHTS Assay for Inhibitors of Human Galactokinase (GALK); Purified GALK, Kinase-Glo residual ATP luminescence; Potency, µM (highest dose often 57.5 µM), actives largely listed as inhibitors; 270,000 compounds, 0.007% hits
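Human GALK (5 nM) with 35 uM ATP and 100 uM galactose in 20 mM HEPES pH 8.0, 5 mM MgCl2, 60 mM NaCl, 1 mM DTT, 0.01% BSA. After 1 h at room temperature, leftover ATP was read by Kinase-Glo Plus luminescence.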
VDR inhibitor: Inhibitors of the vitamin D receptor (VDR): qHTS. Vitamin D3 receptor (Homo sapiens), P11473. VDR-SRC2-3 peptide fluorescence polarization, 2 h. Potency, µM, usual class: inhibitors. 400,000 compounds, 0.93% hits
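FP read-out; VDR + SRC2-3 coactivator peptide; 23 nl compound by pintool; 2 h RT incubation; reagents held at 4 deg C, protected from light.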
Each line names hits and unclear results; the compound was inactive in the other large screens. Hits are enriched below; roughly 3.2% of the tested compounds scored in any of these assays. Unless noted, calls follow the shape of the dose curve; as a rule, active = well fitted curve in the direction sought with a large enough effect; inconclusive = small, poorly fitted or top-dose-only effect, or another doubt; inactive = no such curve, though single readings can be large; an effect the other way counts as inactive or inconclusive.

CCCN(CCC)S(=O)(=O)c1ccc2c(c1)CCCN2C(C)=O	none
O=C1CC(=O)N(Cc2ccco2)C(=S)N1	PLK1 PBD block 21µM, USP2a inh inconclusive, VDR inhibitor inconclusive
CC[C@@]12C(=O)N(c3cccc(Br)c3)C(=O)N1[C@H](c1ccc(Cl)cc1)[C@@H]1C(=O)N(C3CCCCC3)C(=O)[C@@H]12	USP1-UAF1 inh inconclusive (no result: GALK inh)
CC(C)NC(=O)c1cc(-c2ccco2)nn1-c1ccc(Cl)cc1	VDR inhibitor inconclusive (no result: Coupling enz)
CCc1cc2c(=O)c(-c3nc4ccccc4[nH]3)coc2c(CN2CCCCC2C)c1O (centres undefined)	none
COC(=O)c1cc2oc(C)cc2n1Cc1cc(C)ccc1C	USP1-UAF1 inh inconclusive (no result: PLK1 PBD block, USP2a inh, Coupling enz, GALK inh)
Cc1[nH]c2ccccc2c1C(c1ccccn1)N1CCC(C(N)=O)CC1 (centres undefined)	PLK1 PBD block 6.7µM, VDR inhibitor inconclusive
O=[N+]([O-])c1ccccc1NC(=S)N/N=C/c1ccc(O)c(O)c1	PLK1 PBD block 11.9µM, VDR inhibitor inconclusive
OC(c1ccccc1)(c1nc(-c2cccc(C(F)(F)F)c2)cs1)C(F)(F)F (centres undefined)	none (no result: USP1-UAF1 inh, USP2a inh, Coupling enz, GALK inh, VDR inhibitor)
CCOC(=O)Nc1ccc2c(c1)N(C(=O)CNC)c1ccccc1CC2	none
Cc1cc(C)c2c(c1)NC(C(=O)O)C1CC=CC21 (centres undefined)	PLK1 PBD block 2.99µM, USP1-UAF1 inh inconclusive
CC(C)(C)OC(=O)N[C@@H](Cc1ccccc1)c1nnc(S(=O)(=O)Cc2ccccc2)o1	none (no result: PLK1 PBD block, USP1-UAF1 inh, VDR inhibitor)
Cc1ccc(/C=c2\sc3nc(-c4ccco4)nn3c2=O)o1	PLK1 PBD block 9.47µM
O=C1CC(=O)N(Cc2ccco2)C(=O)N1	PLK1 PBD block 6.7µM, VDR inhibitor inconclusive
Cc1ccc(NC(=O)NC2=N/C(=C(/C#N)C(=O)N3CCCC3)c3ccccc32)cc1	none
CCOC(=O)C1=C(C)NC(=O)NC1c1ccc(N2CCC(c3ccccc3)=N2)cc1 (centres undefined)	none
COC(=O)c1ccc(S(=O)(=O)N(Cc2ccccc2)Cc2ccccc2)n1C	none
O=C(NC1CCCC1)c1cc2ccccc2o1	none (no result: Coupling enz)
CCCCNC(=O)C1(NC(=O)Nc2ccc(C)cc2)CCCCC1	PLK1 PBD block 7.5µM, VDR inhibitor inconclusive
O=S1(=O)N=C(Oc2ccccc2)c2ccccc21	none
Cc1ccc(S(=O)(=O)C(C#N)c2nc3ccccc3nc2N2CCCC2)cc1 (centres undefined)	PLK1 PBD block 34µM, Coupling enz -30, VDR inhibitor inconclusive
O=C(/C=C/c1ccccc1)c1ccccn1	VDR inhibitor 39.8µM
CCOC(=O)c1cc([N+](=O)[O-])cc([N+](=O)[O-])c1Sc1ncnc2nc[nH]c12	PLK1 PBD block 21.2µM, VDR inhibitor 50.1µM (no result: USP2a inh, Coupling enz, GALK inh)
c1ccc2c(c1)SCc1c-2[nH]c2ccccc12	VDR inhibitor 10µM (no result: PLK1 PBD block, USP1-UAF1 inh, USP2a inh, GALK inh)
CCOC(=O)N(C)OC(=O)Nc1ccc(Cl)c(Cl)c1	PLK1 PBD block 2.12µM, USP1-UAF1 inh inconclusive
COc1ccc(-c2ccc(/C=N/N3C(=O)C4C5C=CC(C6CC56)C4C3=O)o2)c([N+](=O)[O-])c1 (centres undefined)	VDR inhibitor inconclusive
CCCc1nc(SCC(=O)c2ccc(F)cc2)c2ccccc2n1	PLK1 PBD block inconclusive, VDR inhibitor 89.1µM
O=C(Cc1c[nH]c2ccccc12)NCc1ccc(Cl)cc1Cl	PLK1 PBD block 30µM
